{
  "source": "PubChem BioAssay (NCI)",
  "note": "Compounds without any hit were thinned out: in the full panel of roughly 83,000, 20% have a hit.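 Compound tested at a single concentration for 48 hours in 96-well plates; a percent growth value below 10 was scored as active.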 Calls of active or inactive are those of the source.",
  "data": [
    {"test_system": "TK-10 renal", "test": "NCI-60 one-dose screen, 48 h (100 = growth as untreated, 0 = no growth, -100 = all killed)", "conditions": "10 µM unless noted", "description": "Growth inhibition of the TK-10 human tumor cell line is measured as a screen for anti-cancer activity. Cells are grown in 96 well plates and exposed to the test compound for 48 hours. Compounds are tested at a single concentration, which is 10^-5 M for most compounds. The reported endpoint is percent growth (GI% or GIPRCNT), where numbers from 0 - 100% represent growth inhibition, and numbers from -100% - 0 represent cell death. For example, a value of 40 represents 60% growth inhibition. A value of 0 means no net growth occurred over the course of the experiment. A value of -40 indicates 40% of cells at the beginning of the experiment died by the end of the experiment. A value of -100 means all cells are dead at the end of the experiment.\nNCI-60 Human Tumor Cell Lines Screen was performed using the standard one-dose NCI protocol, which is described in more detail at https://dtp.cancer.gov/discovery_development/nci-60/default.htm.\nCompounds with GIPRCNT values below 10 were considered active. Activity score was based on GIPRCNT using the following formula: […]\nScore is 0 for GIPRCNT values of 100 or above, 50 for GIPRCNT values of 0, and 100 for GIPRCNT values of -100.", "values": [
      {"smiles": "O=C1c2ccccc2C(=O)c2cc(Cn3cc[n+](Cc4ccc5ccccc5c4)c3)ccc21", "growth": "107% (inactive)"},
      {"smiles": "Cc1c(C(=O)O[C@H]2[C@@H]3[C@H](C)CC[C@H]3[C@]3(C)O[C@@]2(C2CCCCC2)C[C@H]3OC(=O)CO)ccc2ccccc12", "growth": "59.8% (inactive)"},
      {"smiles": "CSc1ccc(Cl)c(C(=O)Nc2sccc2C(N)=O)c1", "growth": "158% (inactive)"},
      {"smiles": "COc1cc2ccccc2cc1C(=O)NC(=S)Nc1ccc(-c2nc3ccccc3[nH]2)cc1", "growth": "83.4% (inactive)"},
      {"smiles": "COc1cc(-c2ncn(/C=C\\c3nnco3)n2)cc(C(F)(F)F)c1", "growth": "34% (inactive)"},
      {"smiles": "COC(=O)[C@]12CC[C@@H](C)[C@H](C)[C@@H]1C1=CC[C@@H]3[C@@]4(C)C(C=O)=C[C@@](C)(CO)C4=CC[C@@]3(C)[C@]1(C)CC2", "growth": "54.4% (inactive)"},
      {"smiles": "Cc1cc(C)on1", "growth": "103% (inactive)"},
      {"smiles": "COc1ccc(-c2cn(-c3cccc(C(=O)/C=C/c4cc(OC)c(OC)c(OC)c4)c3)c(=O)[nH]2)cc1", "growth": "60.8% (inactive)"},
      {"smiles": "CC(/C=N/NC(=O)c1cc(-c2ccco2)[nH]n1)=C\\c1ccccc1", "growth": "123% (inactive)"},
      {"smiles": "C=C(C)[C@@H]1CC[C@@]2(C(=O)O)CC[C@]3(C)C(CCC4[C@@]5(C)CCC(OS(=O)(=O)c6ccccc6)C(C)(C)C5CC[C@]43C)C12", "note": "(stereo not given in full)", "growth": "59.8% (inactive)"},
      {"smiles": "C=CCOc1cccc(/C=C2\\SC(=Nc3ccc(O)cc3)NC2=O)c1", "growth": "67.7% (inactive)"},
      {"smiles": "Nc1ccc(CCCCc2ccccc2)c(Cl)c1", "growth": "88.7% (inactive)"},
      {"smiles": "O=C(O)C1C[C@](O)(c2ccc(F)cc2)[C@@H](c2ccc(F)cc2)O1", "note": "(stereo not given in full)", "growth": "108% (inactive)"},
      {"smiles": "CN1CCN(C2=C(Cl)C(=O)c3ccccc3C2=O)CC1", "growth": "93.5% (inactive)"},
      {"smiles": "Cc1ccc(C)c2c1C(=O)OC2=O", "growth": "102% (inactive)"},
      {"smiles": "Nc1c(-c2nc3ccccc3c(=O)[nH]2)nnn1-c1ccc(Cl)cc1", "growth": "72.6% (inactive)"},
      {"smiles": "COc1cc2nc(Nc3ccc(F)cc3)nc(N)c2cc1OC", "growth": "95.2% (inactive)"},
      {"smiles": "CCCCNCC(=O)Nc1ccc(C(=O)OCC)cc1", "growth": "96.1% (inactive)"},
      {"smiles": "Fc1ccc(Nc2nc(Nc3ccc(-c4nc5ccccc5[nH]4)cc3)c3cn[nH]c3n2)cc1", "growth": "99.5% (inactive)"},
      {"smiles": "Cc1ccc(/C(=N\\N=C(N)N)c2ccccc2)cc1", "growth": "42.2% (inactive)"},
      {"smiles": "Cc1[nH]c(-c2nc3ccccc3[nH]2)c(C)c1C(=O)N1CCOCC1", "growth": "106% (inactive)"},
      {"smiles": "COc1cc(-c2cccc([N+](=O)[O-])c2)c(-c2nc(-c3ccccc3)c(-c3ccccc3)n2C2CC2)cc1OC", "growth": "66.2% (inactive)"},
      {"smiles": "C=CCN1C(=O)[C@]2(SC1=S)[C@H](c1cccc(Cl)c1)CN(C)[C@]21C(=O)NC2C=CC(Cl)=C[C@H]21", "note": "(stereo not given in full)", "growth": "70.9% (inactive)"},
      {"smiles": "COc1cc(-c2cc(-c3ccc(Nc4nc(Nc5ccccc5)nc(Nc5ccc(Cl)cc5)n4)cc3)nc(N)n2)cc(OC)c1OC", "growth": "91.3% (inactive)"},
      {"smiles": "CN=C1C=CC(=C(c2ccc(N(C)C)cc2)c2ccc(N(C)C)cc2)C=C1", "growth": "-53% (active)"},
      {"smiles": "N#Cc1c(NC(=O)c2ccccc2I)sc2c1CCCC2", "growth": "106% (inactive)"},
      {"smiles": "CSc1nc2sc3cc(Cl)ccc3n2c(=N)c1C#N", "growth": "83.8% (inactive)"},
      {"smiles": "CN(C)CCOC(=O)Nc1ccc(Cl)cc1", "growth": "95.1% (inactive)"},
      {"smiles": "CCN(CC)CCOc1ccc(/C(=C(\\C)c2ccc(OC)c(F)c2)c2ccc(Cl)cc2)cc1", "growth": "82.6% (inactive)"},
      {"smiles": "C=C1C(=O)O[C@H]2[C@H]1CC/C(COC(=O)/C=C\\C(=O)NCc1ccc(Cn3c(=O)sn(CCCI)c3=O)cc1)=C\\CC[C@@]1(C)O[C@@H]21", "growth": "-79.3% (active)"},
      {"smiles": "CN1CCC(=C2c3ccccc3C=Cc3ccccc32)CC1", "growth": "112% (inactive)"},
      {"smiles": "COc1ccc(C2CC(c3ccccc3)=NN2c2nc(C)c(C(C)=O)s2)cc1", "note": "(stereo not given)", "growth": "110% (inactive)"},
      {"smiles": "CCN(CC)CC(=O)Nc1cccc(C(=O)OC(C)C)c1", "growth": "87.5% (inactive)"},
      {"smiles": "O=c1ccn(C2OC(F)(CO)C(O)C2F)c(=O)[nH]1", "note": "(stereo not given)", "growth": "90.3% (inactive)"},
      {"smiles": "NS(=O)(=O)Oc1ccc(-c2sc3cc(O)ccc3c2C(=O)c2ccc(OCCN3CCCCC3)cc2)cc1", "growth": "72.4% (inactive)"},
      {"smiles": "CCC(O)(C(c1ccccc1)c1ccccn1)C(c1ccccc1)c1ccccn1", "note": "(stereo not given)", "growth": "107% (inactive)"},
      {"smiles": "Cc1ccc(NSc2ccccc2[N+](=O)[O-])cc1", "growth": "51.7% (inactive)"},
      {"smiles": "OC(COc1cccc2ccccc12)CN1CCN(c2ccccc2)CC1", "note": "(stereo not given)", "growth": "104% (inactive)"},
      {"smiles": "CC/C=C/[C@@H]1C=C[C@@H]2CCC[C@H]2[C@@H]1CC[C@H](O)[C@H](C)N", "growth": "8.1% (active)"},
      {"smiles": "COc1ccc(C(=O)/C=C/c2cc3c(c(OC)c2)OCC(=O)N3)cc1", "growth": "116% (inactive)"}
    ]}
  ]
}
